Records with an inconclusive call do not appear. A call without a number means that no potency is given here. The source made the active and inactive calls. Calls come from the whole dose curve; as a rule, active = well fitted inhibition curve with a large enough effect; inconclusive = small, poorly fitted or top-dose-only effect; inactive = no such curve, though single readings can be large or run the other way.

The target of this experiment is Papain (Carica papaya) (UniProt P00784). Nature of the experiment: Primary qHTS assay for inhibitors of the protease papain (AID 1645873).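 Note: papain turnover of Z-FR-AMC read as the AMC fluorescence gain over 10 min.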 The following applies: papain Z-FR-AMC cleavage, AMC fluorescence; series mostly up to 49.8 µM.
Papain (Carica papaya), sequence (P00784 whole entry, looked up): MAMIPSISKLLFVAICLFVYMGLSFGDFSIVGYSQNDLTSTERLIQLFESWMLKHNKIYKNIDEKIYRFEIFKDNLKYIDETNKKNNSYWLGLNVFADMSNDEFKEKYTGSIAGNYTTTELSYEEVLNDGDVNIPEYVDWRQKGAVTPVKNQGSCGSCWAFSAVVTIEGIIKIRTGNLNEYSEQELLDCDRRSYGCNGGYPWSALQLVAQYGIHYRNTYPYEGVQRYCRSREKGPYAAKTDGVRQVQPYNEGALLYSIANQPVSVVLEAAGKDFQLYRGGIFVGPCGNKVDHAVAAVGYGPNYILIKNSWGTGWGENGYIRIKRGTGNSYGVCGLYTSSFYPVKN
Take `O=C1C2C=CC=CC2=NC(=S)N1CCN1CCC(=C(c2ccc(F)cc2)c2ccc(F)cc2)CC1` (centres undefined): the Potency entry was “inactive”. Then `CCCCCCC(=O)OC1CC(C)(C)NC(C)(C)C1`, with “inactive”; and `CC(=O)NCCc1c[nH]c2ccc(O)cc12`, with “inactive”. The entry for `Oc1cc(O)c2c(c1)O[C@H](c1ccc(O)c(O)c1)[C@@H](O)C2` is “inactive”. Then `O=C(O)c1cc2cc(F)ccc2[nH]1`, with “inactive”; and `C=C(C)C1CC=C(C(=O)O)CC1` (centres undefined), with “inactive”. With `Cn1cc(C(F)(F)F)nc1-c1ccc(OCC(O)CNCCOc2ccc(O)c(C(N)=O)c2)cc1` (centres undefined), the Potency entry is “inactive”. In the case of `O=c1ccc2c(OCCCCc3ccccc3)c3ccoc3cc2o1`, the Potency result is “inactive”.

As to `OCC1NCC(O)C(O)C1O` (centres undefined), the Potency entry is “inactive”. The entry for `N[C@@H](CCCC(=O)O)C(=O)O` is “inactive”; for `NC(N)=NC(N)=Nc1ccccc1` it is “inactive”. The entry for `CC1=C(/C=C/C(C)=C/C=C/C(C)=C\C(=O)O)C(C)(C)CCC1` is “inactive”; for `NC1C=CC=C(C(=O)O)C1` (centres undefined) it is “inactive”. Then `N[C@@H](CS(=O)O)C(=O)O`, with “inactive”; and `Cc1nc(N=Nc2ccc(S(=O)(=O)O)cc2S(=O)(=O)O)c(COP(=O)(O)O)c(C=O)c1O`, with “inactive”; and `C[C@H]1CC2C3CCC4=CC(=O)C=C[C@]4(C)[C@@]3(Cl)[C@@H](O)C[C@]2(C)[C@@]1(O)C(=O)CO` (some centres undefined), with “inactive”. On to `O=C(O)c1ccccc1Nc1ccccc1`, for which the Potency entry was “inactive”. The entry for `O=C(O)CCC(=O)N1CCCC1C(=O)O` (centres undefined) is “inactive”; for `COc1cc(CNC(=O)CCCCCCC(C)C)ccc1O` it is “inactive”; for `Nn1nnc2ccccc21` it is “inactive”. Turning to `O=C(O)Cc1c[nH]c2ccc(O)cc12`, the Potency result is “inactive”. Then `Oc1ccc(Cn2cc[nH]c2=S)cc1`, with “inactive”; and `NCCC1CCCC(CCN)N1` (centres undefined), with “inactive”; and `c1ccc2nc(C3=NCCN3)ccc2c1`, with “inactive”.

Values taken from PubChem BioAssay (NCATS).
